Assay outcomes (PubChem BioAssay)
BAZ2B block = inhibitors of human BAZ2B bromodomain. AlphaScreen BAZ2B-H3K14Ac peptide displacement. Q9UIF8. Potency, µM (series often up to 114 µM), usual class: inhibitors. hit rate 4.4% among 360,000; note: nearly all actives have a fitted effect of over 60% in size
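Complex of BAZ2B and biotin-H3K14Ac (50 nM apiece) forms over 30 min at RT, then faces library compounds up to 110 uM for another 30 min; AlphaScreen beads added, 20 min dark incubation, luminescence read.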
G9a block = blocks human histone lysine methyltransferase G9a | Q96KQ7 | G9a H3K9 monomethylation, AlphaScreen, 2 h | Potency, µM (top dose mostly 102 µM), hits mostly inhibitors | hit rate 8.8% among 350,000; note: nearly all actives have a fitted effect of over 75% in size
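Chemiluminescent proximity detection of H3K9 monomethylation, read after 10 min bead incubation in the dark. Reaction: 20 nM G9a, 500 nM biotin-H3K9 peptide, 20 uM SAM cofactor, 2 h, room temperature, following 15 min enzyme-compound preincubation.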
Sfp PPTase inh = blocks B. subtilis Sfp PPTase activity | Q9F4F7 | Biochemical Sfp PPTase activity, qHTS | Potency, µM, hits mostly inhibitors | hit rate 3.5% among 310,000;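 note: the enzyme is Sfp with the accession as filed and its product quenches rhodamine fluorescence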
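Reaction rates are the 30-min fluorescence difference (ex 525, em 598 nm) in wells containing 15 nM Sfp, 5 uM rhodamine-CoA and 12.5 uM BHQ-2-YbbR at pH 7.6 with 10 mM MgCl2.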
L3MBTL1 block = blocks human L3MBTL1. Q9Y468. AlphaScreen L3MBTL1–H3K9me1 peptide binding. Potency, µM (top dose mostly 57.1 µM), usual class: inhibitors. hit rate 0.66% among 230,000; note: nearly all actives have a fitted effect of over 60% in size
Target sequence (Q9Y468 whole entry, looked up): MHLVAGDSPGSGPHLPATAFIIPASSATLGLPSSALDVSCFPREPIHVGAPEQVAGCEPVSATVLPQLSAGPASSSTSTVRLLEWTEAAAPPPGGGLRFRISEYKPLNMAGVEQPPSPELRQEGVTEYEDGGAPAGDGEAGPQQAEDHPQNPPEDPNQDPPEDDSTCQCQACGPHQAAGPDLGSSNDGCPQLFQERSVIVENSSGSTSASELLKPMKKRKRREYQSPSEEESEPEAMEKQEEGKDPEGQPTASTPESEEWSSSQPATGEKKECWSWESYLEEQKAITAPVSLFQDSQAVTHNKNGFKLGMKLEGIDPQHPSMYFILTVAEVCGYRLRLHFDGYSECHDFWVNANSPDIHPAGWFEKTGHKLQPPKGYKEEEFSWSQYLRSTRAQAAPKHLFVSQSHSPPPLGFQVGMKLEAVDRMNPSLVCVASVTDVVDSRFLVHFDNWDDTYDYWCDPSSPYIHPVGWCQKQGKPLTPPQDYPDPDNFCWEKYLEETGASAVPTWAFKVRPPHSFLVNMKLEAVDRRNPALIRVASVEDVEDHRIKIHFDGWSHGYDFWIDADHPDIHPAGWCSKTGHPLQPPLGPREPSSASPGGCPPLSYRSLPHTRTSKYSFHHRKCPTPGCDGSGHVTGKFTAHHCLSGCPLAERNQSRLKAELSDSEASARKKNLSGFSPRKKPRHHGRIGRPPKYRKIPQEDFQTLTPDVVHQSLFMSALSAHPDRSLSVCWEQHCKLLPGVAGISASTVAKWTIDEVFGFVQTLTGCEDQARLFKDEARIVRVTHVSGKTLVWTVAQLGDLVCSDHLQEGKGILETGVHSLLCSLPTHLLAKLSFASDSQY
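First, the protein-peptide complex forms for 30 min at room temperature (L3MBTL1 50 nM, biotinylated H3K9me1 peptide 75 nM). Next, compounds are pin-transferred and incubated 30 min. Finally, AlphaScreen beads are added and read after 30 min.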
HP1b binding inh = inhibitors of HP1-beta chromodomain binding to methylated histone tails | AID 540317 | Potency, µM (titrated, usually from 114 µM), usual class: inhibitors | AlphaScreen HP1-beta / biotin-H3K9me3 peptide binding | hit rate 0.56% among 390,000; note: nearly all actives have a fitted effect of over 70% in size
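HP1-beta protein (50 nM final) preincubated 30 min at room temperature with biotinylated H3(1-18)K9me3 peptide (50 nM) in PBS pH 7.4, 0.01% Tween-20, then compound added for 30 min. AlphaScreen streptavidin donor/nickel chelate acceptor beads (10 ug/mL final), 30 min dark, luminescence read.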
JMJD2A Tudor = JMJD2A Tudor domain (human) inhibition; O75164; AlphaScreen JMJD2A-Tudor / H3K4me3 peptide binding; Potency, µM (top dose mostly 114 µM), actives largely listed as inhibitors; hit rate 4.4% among 390,000; note: nearly all actives have a fitted effect of over 50% in size
Numbers stand for hits; . = inactive; ? = inconclusive; / = not tested or not shown; [ ] = another dose, or the depositor's remark. Sampled rows, rich in hits. Any-hit rate of the full collection: about 12%. Calls come from the whole dose curve; as a rule, active = well fitted curve in the direction sought with a large enough effect; inconclusive = small, poorly fitted or top-dose-only effect, or another doubt; inactive = no such curve, though single readings can be large; an effect the other way counts as inactive or inconclusive.

SMILES	BAZ2B block	G9a block	Sfp PPTase inh	L3MBTL1 block	HP1b binding inh	JMJD2A Tudor
COc1ccc(/C(O)=C2/C(=O)C(=O)N(CC3CCCO3)C2c2cccc(OC)c2)cc1 (stereo unspecified)	.	.	.	.	.	.
CCN(CCCc1ccccc1)CCCc1ccccc1	?	?	.	.	.	22µM
COc1ccc(Cc2nc(-c3ccc(Br)o3)no2)cc1OC	.	50.1µM	.	.	.	.
CC(C)Cc1ccc(CN2CCCC(NC(=O)CCN3CCCCC3=O)C2)cc1 (stereo unspecified)	.	.	.	/	.	.
CCCC(=O)Nc1nc2n(n1)C(c1ccccc1)CC(=O)N2 (stereo unspecified)	.	.	.	.	.	.
N#C/C(=C\c1ccc(OCc2ccc(Cl)cc2)cc1)C(=O)Nc1cccc(C(=O)O)c1	56µM	?	.	/	.	?
CCC(Cc1ccccc1)NC(=O)C1CCN(S(=O)(=O)c2ccc3c(c2)CC(C)N3C(C)=O)CC1 (stereo unspecified)	.	/	.	.	.	.
CC1CCC2(CC1)NC(=S)N(C(C)(C)C)N2 (stereo unspecified)	.	7.1µM	35µM	.	.	?
CC(=O)N1c2ccc(S(=O)(=O)NCCC(=O)Nc3ccc(C)cc3Br)cc2CC1C (stereo unspecified)	.	.	/	/	.	.
COC(=O)CN(C(=S)Nc1ccc(F)cc1)C1CC(=O)N(c2ccc(OC)cc2)C1=O (stereo unspecified)	.	40µM	.	.	.	.
Cc1ccc(CCNC(=O)C2CCC(=O)N(Cc3ccccc3F)C2)o1 (stereo unspecified)	.	79.4µM	.	/	.	?
O=C(c1ccco1)n1c(=S)nc2ccccn21	.	?	.	.	.	.
CCOc1ccc(N(C(=O)CC(C)C)S(=O)(=O)c2ccc3c(c2)oc(=O)n3C)cc1	.	.	/	/	.	.
O=C(NCCc1ccccc1)c1ccc2nc(-c3ccco3)c(-c3ccco3)nc2c1	10µM	1.4µM	25µM	/	?	56µM
COc1cc(/C=C(\C#N)C(=O)Nc2nnc(C(F)(F)F)s2)ccc1OCc1ccc(C(F)(F)F)cc1C(F)(F)F	/	8.4µM	?	/	/	/
Cc1cccc(CNc2nc(-c3ccc4c(c3)OCO4)nc3ccccc23)c1	/	.[0.501 µM]	?	/	/	/
CC(=O)NC1C(=O)SC1(C)C (stereo unspecified)	.	28.2µM	?	.	/	/
Cc1c(-c2cccc(NC(=O)c3ccc(F)c(F)c3)c2)nc2ncccn12	.	.	/	/	.	.
COc1ccc(Br)cc1CNC(=O)CCCn1c(=O)c2cccn2c2cccnc21	.	.	/	/	.	.
Cc1[nH]c(=S)[nH]c(=O)c1CCCO	.	71µM	?	.	.	.
O=C(O)C(O)Cc1c[nH]c2ccccc12 (stereo unspecified)	.	.	.	.	.	.
COc1cccc(-c2ccc(NC(=O)C3CCCN(Cc4cnn(C)c4)C3)cc2)c1 (stereo unspecified)	?	.	.	/	.	.
Cc1[nH]c2ccccc2c1/C=N/Nc1ccccc1[N+](=O)[O-]	5.6µM	7.9µM	.	18µM	40µM	22µM
O=C(Cc1cccs1)Nc1nnc(SCc2cccc3ccccc23)s1	?	44.7µM	.	.	.	.
COC(=O)C1CCN(S(=O)(=O)CCNC(=O)c2cccc(OC)c2)CC1	.	35µM	/	.	.	.
SMILES	BAZ2B block	G9a block	Sfp PPTase inh	L3MBTL1 block	HP1b binding inh	JMJD2A Tudor
CCCC1Cc2c(sc3ncnc(N)c23)CO1 (stereo unspecified)	.	45µM	.	/	.	.
COCCCNc1ncnc2c1sc1nc(-c3ccco3)c3c(c12)CC(C)(C)OC3	.	.	?	/	.	.
CCc1ccc2nc3c(c(C(=O)O)c2c1)CCC3	?	50µM	.	?	.	.
C=CCNc1nc(-c2cc3ccccc3o2)cs1	?	11µM	?	.	.	.
Nc1nc(-c2ccc(F)cc2)cs1	?	45µM	.	.	.	.
CC1(C)C(=O)Nc2ccccc2N1C(=O)COC(=O)c1cc([N+](=O)[O-])ccc1N	.	20µM	.	.	.	.
CN(C(=O)COC(=O)CSCc1cccc(Cl)c1)c1c(N)n(Cc2ccccc2)c(=O)[nH]c1=O	.	.[12.7 µM]	/	.	.	.
N#CC(C#N)=CC1=C2OC(c3ccccc3)=CC(c3ccccc3)=C2CCC1	?	?	.	/	2.82µM	2.24µM
COc1ccc(C(=O)NC(=O)COC(=O)c2ccc3ncsc3c2)cc1	56.2µM	.	.	?	/	/
CCCCNC(=O)CNC(=S)N(Cc1ccccc1)Cc1cccs1	.	.	.	/	.	.
COc1ccc(NS(=O)(=O)c2ccc(NC(=S)NC(=O)c3cccnc3)cc2)nn1	.	28µM	.	.	.	.[11.4 µM]
COCCNc1nc(-c2ccccc2Cl)nc2ccccc12	/	.[0.501 µM]	.	/	/	/
CC(C)NC(=O)N1[C@H](c2cccs2)[C@@H](C)C(=O)[C@@H](C)[C@@H]1c1cccs1	.	.	/	/	.	.
CC(=O)c1ccc(-c2ccc(C(=O)Nc3nc(C)c(C(C)=O)s3)o2)cc1	.	.	/	.	.	.
COCCn1nnnc1CN1CCC(O)(c2cccc(C(F)(F)F)c2)CC1	.	79µM	.	.	.	.
Cc1ccc(-c2nc(CS(=O)CC(=O)NCc3ccc4c(c3)OCO4)c(C)o2)cc1 (stereo unspecified)	.	?	.	.	.	.
Cc1ccc(C)c(Cn2c(-c3cccs3)nc3ccccc32)c1	.	.	/	/	.	.
O=C1C(=O)N(CCCn2ccnc2)C(c2ccccn2)/C1=C(/O)c1ccccc1 (stereo unspecified)	.	50µM	.	.	/	/
C=CCNC(=S)Nc1c(C(=O)OC)[nH]c2cc(OC)ccc12	.	11.2µM	.	.	.	?
Cc1cc(C)cc(NC(=O)Cn2nnc(-c3nc(-c4ccncc4)no3)c2N)c1	?	.	/	/	.	56µM
O=C(CBr)N1CCc2ccccc2C(c2ccccc2)C1 (stereo unspecified)	.	32µM	32µM	.	.	.
CCNc1ncc2ncc(=O)n(C3CC3)c2n1	/	.[0.501 µM]	.	/	/	/
COc1cccc(Nc2ncccc2C(=O)NCc2ccccc2)c1	.	8.9µM	.	.	.	.
CN(C)CCNc1oc(-c2ccc(COc3ccc(Cl)cc3)o2)nc1C#N	?	?	/	/	.	39.8µM
Cc1ccc(NC(=O)CN2C(=O)S/C(=C/c3ccc(O)c([N+](=O)[O-])c3)C2=O)cc1C	14µM	/	?	25µM	?	22µM
Cc1cc(-c2nnc3n2N=C(c2ccccc2)CS3)n[nH]1	.	44.7µM	.	.	.	?
COc1ccc(C(=O)NC2=NCCS2)cc1	.	.[12.7 µM]	.	/	.	.
CCCCCCCCCCCCCCCCOCC(COP(=O)([O-])OCC[N+](C)(C)C)OC (stereo unspecified)	/	.	.	/	/	/
